In PubChem BioAssay (NCI):
Compounds without any hit were thinned out: in the full panel of roughly 79,000, 15% have a hit. A number with no mark means an inactive call. Calls of active or inactive are those of the source. Cut-off read from the data, not from the text of the source: active = growth inhibition above about 70%; inactive = the rest.

assay: NCI Yeast Anticancer Drug Screen. Data for the CLN2oe strain (AID 163);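 note: 0% = growth of vehicle-only control cultures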; conditions: S. cerevisiae CLN2oe strain, at 100.0 µM, stronger effect = higher value
In short: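 First, the altered yeast strain was treated with each compound; second, its growth was measured; finally, inhibition was derived by comparison with vehicle controls.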

Row | Structure (SMILES) | growth inhibition
1 | CCC/C(Cl)=N\OC(=O)Nc1cccc(C(F)(F)F)c1 | 18%
2 | [O-][n+]1c2ccc(O)cc2nc2ccc(Cl)cc21 | 49%
3 | Clc1ccccc1C1OC1c1ccccc1Cl (stereo not drawn) | 8%
4 | c1ccc2c(c1)c1ncccc1c1nccnc21 | -7%
5 | CC(=O)Nc1ccc2c(c1)C(=Nc1ccc(C(=O)O)cc1)c1ccccc1-2 | 47%
6 | COc1ccc(OC)c2cc3ccccc3cc12 | 3%
7 | COc1cc(C2c3cc4c(cc3OC(NNc3ccccc3)C2C)OCO4)cc(OC)c1OC (stereo not drawn) | 79% (active)
8 | O=C1c2cc([N+](=O)[O-])ccc2-c2cccc(F)c21 | 22%
9 | CCCCCCCCCCCC(=O)N(C)C | 98% (active)
10 | CCCCCCCCCCCC1=C(O)C(=O)C=C(O)C1=O | 91% (active)
11 | Cc1ccc(CSC(N)=Nc2ccccc2)cc1C | 46%
12 | CCCCCCCCCCC1CCC(=O)O1 (stereo not drawn) | 98% (active)
13 | O=[N+]([O-])c1cc(CCl)ccc1CCl | 97% (active)
14 | Nc1ccc2c(c1)C(=O)c1cccc(N)c1C2=O | 48%
15 | CCCCCCCCCCNC(=O)OCC | 99% (active)
16 | CC1=C(C)Cc2c(O)ccc(O)c2C1 | 33%
17 | COc1ccc2c(c1)C(=O)c1ccccc1C2 | 4%
18 | CCC(=O)OCCn1c2nc(=O)[nH]c(=O)c-2nc2cc(C)c(C)cc21 | -2%
19 | O=C(OCCN1CCCCCC1)C(c1ccsc1)C1CCCCC1 (stereo not drawn) | 72% (active)
20 | Oc1c(Br)cc(Br)cc1C1CCCCC1 | 99% (active)

Row | Structure (SMILES) | growth inhibition
21 | CC1(C)[C@@H]2CC[C@]1(C)[C@H](OC(=O)CSC#N)C2 | 95% (active)
22 | S=C(N/N=C(/c1ccccc1)c1ccccn1)N1CCCCCC1 | 7%
23 | Cc1ccc2[nH]c3c(C)c4cc[n+](C)cc4c(C)c3c2c1 | 95% (active)
24 | CNC(=O)OCc1c(COC(=O)NC)c(-c2ccc(-c3ccccc3)cc2)n(C)c1C | -9%
25 | COc1ccccc1/C=C1\Sc2scc(-c3cccc([N+](=O)[O-])c3)[n+]2C1=O | 95% (active)
26 | O=[N+]([O-])c1ccc2c(c1)C(N1CCN(CCO)CC1)Cc1ccc(F)cc1S2 (stereo not drawn) | 20%
27 | Cc1ccc(CCC2=CCCc3c2ccc2ccccc32)cc1 | 9%
28 | O=[N+]([O-])c1cccc2nccc(NCCCO)c12 | 14%
29 | Cc1ccc(-n2cc(-c3ccc(Cl)cc3)c(C#N)c2N)cc1 | -4%
30 | Cc1ccc(S/N=C\c2ccccc2O)cc1 | 4%
31 | O=C(O)C1OC1(c1cccc(Cl)c1)c1ccccc1Cl (stereo not drawn) | 93% (active)
32 | NC(=S)N/N=C\c1nccc2ccccc12 | 99% (active)
33 | Clc1cccc(C(Nc2nncs2)Nc2nncs2)c1Cl | 34%
34 | O=C(OCC=C1CCCC1)c1cc([N+](=O)[O-])cc([N+](=O)[O-])c1 | 96% (active)
35 | O=C(Nc1ccccc1)C(=O)C(C(=O)c1ccccc1)C(c1ccccc1)c1ccccc1 (stereo not drawn) | 39%
36 | N#CN1C2CCC1CC(=O)C2 | -11%
37 | COc1ccccc1C(=O)OCC1CCCN2CCCCC12 (stereo not drawn) | 95% (active)
38 | CCNc1nnc(CSc2nc(-c3ccccc3)c(-c3ccccc3)[nH]2)s1 | 76% (active)
39 | O=C1c2ccccc2-c2n[nH]c3cccc1c23 | 1%

assay: NCI Yeast Anticancer Drug Screen. Data for the cln2 rad14 strain (AID 165);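 note: 0% = growth equal to vehicle treated cultures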; conditions: S. cerevisiae cln2 rad14 strain, at 5.0 µM (retest, dose inferred, filed as 0.5), stronger effect = higher value
In short: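 Test compounds were added to cln2 rad14 yeast cultures; inhibition of growth was then determined by comparison with vehicle treatment.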

Row | Structure (SMILES) | growth inhibition
40 | CCC/C(Cl)=N\OC(=O)Nc1cccc(C(F)(F)F)c1 | 56%
41 | [O-][n+]1c2ccc(O)cc2nc2ccc(Cl)cc21 | -4%
42 | Clc1ccccc1C1OC1c1ccccc1Cl (stereo not drawn) | 37%
43 | c1ccc2c(c1)c1ncccc1c1nccnc21 | -60%
44 | CC(=O)Nc1ccc2c(c1)C(=Nc1ccc(C(=O)O)cc1)c1ccccc1-2 | -8%
45 | COc1ccc(OC)c2cc3ccccc3cc12 | 46%
46 | COc1cc(C2c3cc4c(cc3OC(NNc3ccccc3)C2C)OCO4)cc(OC)c1OC (stereo not drawn) | 17%
47 | O=C1c2cc([N+](=O)[O-])ccc2-c2cccc(F)c21 | 18%
48 | CCCCCCCCCCCC(=O)N(C)C | 31%
49 | CCCCCCCCCCCC1=C(O)C(=O)C=C(O)C1=O | -11%
50 | Cc1ccc(CSC(N)=Nc2ccccc2)cc1C | -16%
51 | CCCCCCCCCCC1CCC(=O)O1 (stereo not drawn) | 2%
52 | O=[N+]([O-])c1cc(CCl)ccc1CCl | 57%
53 | Nc1ccc2c(c1)C(=O)c1cccc(N)c1C2=O | 8%
54 | CCCCCCCCCCNC(=O)OCC | -55%
55 | CC1=C(C)Cc2c(O)ccc(O)c2C1 | 31%
56 | COc1ccc2c(c1)C(=O)c1ccccc1C2 | -18%
57 | CCC(=O)OCCn1c2nc(=O)[nH]c(=O)c-2nc2cc(C)c(C)cc21 | -1%
58 | O=C(OCCN1CCCCCC1)C(c1ccsc1)C1CCCCC1 (stereo not drawn) | 81% (active)
59 | Oc1c(Br)cc(Br)cc1C1CCCCC1 | 41%

Row | Structure (SMILES) | growth inhibition
60 | CC1(C)[C@@H]2CC[C@]1(C)[C@H](OC(=O)CSC#N)C2 | 34%
61 | S=C(N/N=C(/c1ccccc1)c1ccccn1)N1CCCCCC1 | 18%
62 | Cc1ccc2[nH]c3c(C)c4cc[n+](C)cc4c(C)c3c2c1 | 30%
63 | CNC(=O)OCc1c(COC(=O)NC)c(-c2ccc(-c3ccccc3)cc2)n(C)c1C | 24%
64 | COc1ccccc1/C=C1\Sc2scc(-c3cccc([N+](=O)[O-])c3)[n+]2C1=O | 15%
65 | O=[N+]([O-])c1ccc2c(c1)C(N1CCN(CCO)CC1)Cc1ccc(F)cc1S2 (stereo not drawn) | 2%
66 | Cc1ccc(CCC2=CCCc3c2ccc2ccccc32)cc1 | 6%
67 | O=[N+]([O-])c1cccc2nccc(NCCCO)c12 | 15%
68 | Cc1ccc(-n2cc(-c3ccc(Cl)cc3)c(C#N)c2N)cc1 | -9%
69 | Cc1ccc(S/N=C\c2ccccc2O)cc1 | -58%
70 | O=C(O)C1OC1(c1cccc(Cl)c1)c1ccccc1Cl (stereo not drawn) | 54%
71 | NC(=S)N/N=C\c1nccc2ccccc12 | -99%
72 | Clc1cccc(C(Nc2nncs2)Nc2nncs2)c1Cl | -3%
73 | O=C(OCC=C1CCCC1)c1cc([N+](=O)[O-])cc([N+](=O)[O-])c1 | -24%
74 | O=C(Nc1ccccc1)C(=O)C(C(=O)c1ccccc1)C(c1ccccc1)c1ccccc1 (stereo not drawn) | 5%
75 | N#CN1C2CCC1CC(=O)C2 | 50%
76 | COc1ccccc1C(=O)OCC1CCCN2CCCCC12 (stereo not drawn) | -9%
77 | CCNc1nnc(CSc2nc(-c3ccccc3)c(-c3ccccc3)[nH]2)s1 | 4%
78 | O=C1c2ccccc2-c2n[nH]c3cccc1c23 | 44%
